# Laboratory results as given in PubChem BioAssay AID488969 (Vanderbilt High Throughput Screening Facility, 2010).
# In all, about 110,000 compounds were measured (“z-score”: median about -0.1, highest 2% from about 2 on). Many of the other results were omitted from the sample, so the highest values are more common in it than they were. Activity calls are given as the source filed them.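 Rule for the calls: active = z-score in the third read window above 3 or below -3; inactive = the rest.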
# Target: Metabotropic glutamate receptor 8 (Rattus norvegicus) (UniProt P70579)
# Sequence (P70579 whole entry, looked up): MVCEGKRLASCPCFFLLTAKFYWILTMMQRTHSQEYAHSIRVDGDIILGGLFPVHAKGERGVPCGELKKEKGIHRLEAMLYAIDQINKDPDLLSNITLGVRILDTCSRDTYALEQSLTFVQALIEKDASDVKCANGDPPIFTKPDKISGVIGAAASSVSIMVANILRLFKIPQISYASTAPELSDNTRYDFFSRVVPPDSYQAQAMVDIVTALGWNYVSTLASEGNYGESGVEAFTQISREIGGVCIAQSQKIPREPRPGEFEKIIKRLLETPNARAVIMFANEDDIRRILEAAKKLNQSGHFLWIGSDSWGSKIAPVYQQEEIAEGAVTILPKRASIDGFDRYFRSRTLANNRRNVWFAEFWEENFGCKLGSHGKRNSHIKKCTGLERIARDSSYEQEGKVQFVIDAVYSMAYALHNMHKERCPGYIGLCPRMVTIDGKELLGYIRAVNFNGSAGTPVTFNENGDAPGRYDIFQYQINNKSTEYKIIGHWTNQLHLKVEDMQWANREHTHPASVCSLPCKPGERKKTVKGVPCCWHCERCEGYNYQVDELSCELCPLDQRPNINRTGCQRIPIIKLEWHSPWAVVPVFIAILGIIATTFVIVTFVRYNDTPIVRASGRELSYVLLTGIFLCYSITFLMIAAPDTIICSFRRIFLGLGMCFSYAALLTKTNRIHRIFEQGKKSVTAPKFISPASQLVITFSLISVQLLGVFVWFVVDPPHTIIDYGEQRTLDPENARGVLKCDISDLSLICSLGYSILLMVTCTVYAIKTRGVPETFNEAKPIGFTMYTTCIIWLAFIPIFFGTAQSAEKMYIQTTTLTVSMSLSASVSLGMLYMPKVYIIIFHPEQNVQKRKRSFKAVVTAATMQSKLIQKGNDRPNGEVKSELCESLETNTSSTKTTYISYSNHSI
# Assay: mGluR8 Gi/Go-coupled signaling modulation – cell-based, rat, thallium flux, HTS, primary screen (AID 488969)
# Settings: HEK293 rat mGluR8, GIRK (G protein-gated inwardly rectifying potassium channel) thallium flux, FluoZin2; at 10 µM; stronger effect = higher value; submaximal glutamate (EC20) added with thallium
row,Compound,z-score
1,COCCCNCCOCCSc1ccc(Cl)cc1,0.918
2,Cc1ccccc1NC(=O)C(=O)NC(C)CCc1ccccc1 (centres undefined),7.37 (active)
3,CC(C)Oc1ccc(Cc2cnc(N)nc2N)cc1,1.03
4,CCOC(=O)c1c(NC(=O)c2ccccc2N(C)S(=O)(=O)c2ccccc2)sc2c1CCCC2,-0.168
5,CCOC(=O)C1CCN(CCC(=O)Nc2cccc(Cl)c2C)CC1,0.732
6,CCOC(=O)CCC(=O)N1CCOCCOCCN(C(=O)CCC(=O)OCC)CCOCC1,-0.107
7,O=C(c1cc(Cl)ccc1[N+](=O)[O-])n1cnc2ccccc21,-0.721
8,CN(CC(=O)NC(=O)NCc1ccccc1)Cc1ccc(Cl)cc1,-0.334
9,CN(C)S(=O)(=O)N(CC(=O)Nc1ccccc1F)c1ccccc1,0.148
10,CCCCn1c(/N=C/c2ccc3c(c2)OCO3)nc2ccccc21,-0.738
11,CC(C)(NC(=O)N1CCOCC1)c1cccc(C(C)(C)NC(=O)N2CCOCC2)c1,-0.126
12,Cc1ccc(CNC(=O)c2cc3c(C)nc4ccccc4c3o2)cc1,0.19
13,COc1ccccc1NC(=S)NC(=O)CCCOc1ccc(Cl)cc1Cl,-0.0968
14,COc1ccc(OC)c(C2C(C(=O)O)c3ccccc3C(=O)N2C)c1 (centres undefined),0.356
15,Nc1ccc(C(=O)Nc2nc3ccccc3s2)cc1,-0.363
16,COC(=O)c1ccccc1NC(=S)NC(=O)COc1ccccc1,7.01 (active)
17,Cc1ccc(C(=O)NC(=S)NNS(=O)(=O)c2ccc(C)cc2)cc1,0.234
18,O=C(c1ccc(Cl)c(S(=O)(=O)N2CCc3ccccc3C2)c1)N1CCN(c2ccccc2)CC1,-0.0565
19,CC(C)=C1C2CCC1C1C(=O)N(NC(=O)COc3ccc(Cl)c(C)c3)C(=O)C21 (centres undefined),-0.481
20,O=C(CSC1=Nc2ccccc2C2=NC(c3ccccc3)C(=O)N12)NC1CCCCC1 (centres undefined),-0.816
21,COc1nc2ccccc2c(=O)n1OCC(C)C,0.0226
22,CCCCOc1ccc(C(=O)N/C(=C\c2cccc([N+](=O)[O-])c2)C(=O)OC(C)C)cc1,0.536
23,COc1ccc(C(=O)N2CCN(C3CCC(c4ccccc4)CC3)CC2)cc1OC (centres undefined),-1.61

row,Compound,z-score
1,COc1cccc(C(=O)/C=C/Nc2cccc(O)c2)c1,-0.665
2,CCCCc1c(O)nc2sccn2c1=O,-0.251
3,O=[N+]([O-])c1ccc(/C=N/NC(=S)Nc2ccccc2F)o1,6.05 (active)
4,CCOC(=O)C(NC(=O)c1ccccc1)(OCc1ccc(F)cc1)C(F)(F)F (centres undefined),0.14
5,COc1ccc(N2C(=O)C3C4C=CC(CC4)C3C2=O)c([N+](=O)[O-])c1 (centres undefined),-0.215
6,Cc1ccc(OCC(=O)N/N=C\c2ccncc2)c(C)c1,1.4
7,CN(C)C(=O)c1snnc1-c1ccccc1,-0.386
8,COC(=O)c1ccc(/C=N\N2CCN(Cc3ccc(C)cc3)CC2)cc1,-0.269
9,C=C(C)CNC(=S)N/N=C(\C)c1ccc(OC)cc1,-1.56
10,CCN(CC)C(=O)CSc1ncnc2c1cnn2Cc1ccccc1,0.13
11,CN(C)C(=O)COc1ccc2ccc(=O)oc2c1,-0.168
12,CCN1CCN(CCCOc2ccc(-c3ccccc3)cc2)CC1,4.56 (active)
13,COc1cc(OC)cc(-c2nnc(Nc3nc4c(F)cccc4s3)o2)c1,9.94 (active)
14,Cc1ccc(N2C(=O)C3CC(c4ccccc4)=C4C5C=CC(C6C(=O)N(c7ccc(C)cc7)C(=O)C56)C4C3C2=O)cc1 (centres undefined),-0.0459
15,O=C(NC(=S)Nc1ccccc1N1CCCCC1)c1cccs1,-0.0387
16,Cc1[nH]n2c(=O)c3c(nc2c1-c1ccccc1)CCC3,-1.66
17,c1csc(Cn2c(-c3cccs3)nc3ccccc32)c1,-1.65
18,O=C(CCSc1ccccc1)Nc1nccs1,0.115
19,Cc1nc2ccccc2cc1C(=O)N/N=C/c1ccco1,0.211
20,Fc1ccc(/C=N/n2c(-c3cccs3)n[nH]c2=S)cc1,4.92 (active)
21,O=C(COc1c(Br)cc(Br)c2cccnc12)N1CCc2ccccc2C1,3.14 (active)
22,CCCC(=O)Nc1nnc(SCC)s1,0.0928
23,Cc1cc([N+](=O)[O-])ccc1NC(=S)NC(=O)Cc1ccccc1,6.82 (active)

row,Compound,z-score
1,COc1cc(C)c(NC(=S)Nc2cccc(Cl)c2)cc1OC,0.0992
2,CCOC(=O)C1=NN(C(=O)c2ccc(C)cc2)C(O)(c2ccc(Cl)cc2)C1 (centres undefined),10.4 (active)
3,Nc1ccc(C2(c3ccc(N)cc3)C(=O)Nc3ccccc32)cc1,-0.763
4,COc1cccc(/C=N/n2c(=S)n(C)c3cc(C)c(C)cc32)c1OC,0.276
5,O=C(NC(Nc1nc2ccc([N+](=O)[O-])cc2s1)(C(F)(F)F)C(F)(F)F)c1cccnc1,0.978
6,O=C(N/N=C/c1ccncc1)c1cc(Br)ccc1OCc1ccccc1,0.109
7,CC(=O)Nc1cccc(C(=O)/C=C/c2ccc(/C=C/C(=O)c3cccc(NC(C)=O)c3)cc2)c1,0.033
8,O=C(NC(=S)N1CCCCC1)c1cccs1,0.578
9,CNC(=S)N/N=C/c1ccc2c(c1)OCCO2,0.205
10,COC(=O)c1c(NC(=O)COC(=O)[C@@H](NS(=O)(=O)c2ccccc2)C(C)C)sc2c1CCC2,0.129
11,CCSc1nnc(NC(=O)C(Cc2ccccc2)n2cccc2)s1 (centres undefined),4.24 (active)
12,CCOc1ccc(N2C(=O)CC(N3CCc4ccccc43)C2=O)cc1 (centres undefined),1.67
13,CCOC(=O)c1cnn2c1[nH]c(=O)c1ccccc12,1.54
14,Cc1cccc(N2C(=S)N=C(Nc3c(C)cccc3C)C23CCOC(C)(C)C3)c1 (centres undefined),-0.179
15,CN(c1ccc(C(=O)NCCSCc2ccco2)cc1)S(C)(=O)=O,-0.396
16,Cc1ccc(C(=O)NNC(=S)Nc2cccc3ccccc23)s1,1.65
17,O=C(Nc1ccc2c(c1)CCC2)C1COc2ccccc2O1 (centres undefined),0.9
18,COc1ccc(C)cc1NC(=O)NCCC1=CCCCC1,10.6 (active)
19,COc1cc(OC)c(OC)cc1NC(=O)CC1COc2ccccc2O1 (centres undefined),-0.0814
20,CCOCC(=O)Nc1nc2ccc(C)cc2s1,-0.0136
21,O=C(NC(=S)Nc1cccc(Cl)c1N1CCCCC1)c1ccco1,5.38 (active)
22,CCN(CC)S(=O)(=O)c1ccc2nnn(OCC(=O)Nc3cccc(C#N)c3)c2c1,-0.793
23,O=C(CC12CC3CC(CC(C3)C1)C2)NCC(=O)N1CCCC1,0.463

row,Compound,z-score
1,CCCCCn1c(N)c(-c2nc3ccccc3s2)c2c([N+](=O)[O-])nn(CC)c(=O)c21,-0.75
2,Oc1c(C=NCc2ccncc2)sc2ccccc12,2.11
3,O=C(Nc1ccncc1)c1ccc2c(c1)C(=O)N(CC1CCCO1)C2=O (centres undefined),-0.193
4,Cc1cccc(-n2cc[nH]c2=S)c1,0.0616
5,CC1CCCC(NC(=S)NC(=O)c2ccccc2Br)C1C (centres undefined),2.91
6,CCOc1ccc(C(C)=O)cc1N1C(=O)C2C3C=CC(O3)C2C1=O (centres undefined),-0.01
7,CN(C(=S)NC(=O)CCCOc1ccc(Cl)cc1Cl)c1ccccc1,4 (active)
8,CCOc1ccc(-c2nnn(CC(=O)c3cc(OC)ccc3OC)n2)cc1,1.52
9,O=c1c2ccccc2ncn1CCCOc1ccccc1[N+](=O)[O-],-0.198
10,CCOc1ccc(C(=O)OCCN(CC)CC)cc1,0.374
11,CC(NC(=O)COC(=O)/C=C/c1ccc([N+](=O)[O-])cc1)c1ccccc1 (centres undefined),-0.366
12,CCn1c(SCC(=O)N2CCC(C(N)=O)(N3CCCCC3)CC2)nc2ccccc2c1=O,-1.2
13,Cc1ccc(-c2nc3cnccn3c2Nc2ccccc2)o1,-0.467
14,COCCNC(=O)c1cc2c(=O)n(C)c3ccccc3c2n1C,-0.524
15,CCOc1ncccc1C(=O)OCC(=O)N1CC(=O)Nc2ccccc21,2.36
16,C=CCn1c(SCC(=O)NCCc2ccccc2)nnc1C(C)NC(=O)c1cccs1 (centres undefined),0.0814
17,CCN(CC)C(=O)C(=O)N/N=C/c1ccc(Br)cc1,0.0116
18,C=CCOc1cccc(/C=N/NC(=O)CN(c2cc(Cl)ccc2OC)S(=O)(=O)c2ccc(C)c([N+](=O)[O-])c2)c1,-0.0532
19,O=C(Nc1ccc(N2CCOCC2)cc1)C1CCCN(S(=O)(=O)c2cccc(C(F)(F)F)c2)C1 (centres undefined),2.63
20,COc1cccc(Nc2ccc(C(=O)O)cc2[N+](=O)[O-])c1,0.594
21,Cc1ccc(NC(=S)c2nc3ccccc3s2)cc1,0.791
22,c1nc(N2CCOCC2)c2c3c(sc2n1)CCCC3,-0.441
23,COC(=O)c1sccc1NC(=O)CSc1ccccc1NS(=O)(=O)c1ccc(Br)cc1,2.31

row,Compound,z-score
1,O=C(COc1ccccc1)NC1=NCCS1,-0.0489
2,CCNC(=S)N/N=C1\C(=O)c2cccc3cccc1c23,12.9 (active)
3,O=C(COC(=O)CCCOc1ccc(Cl)cc1Cl)NCc1ccc(F)cc1,-0.191
4,O=C(COC(=O)c1cccs1)c1ccc2c(c1)OCCO2,-0.579
5,N#Cc1c(N2CCN(C(=O)c3ccco3)CC2)nc(-c2ccccc2)c2c1CCCC2,-0.665
6,NC(=S)N=Nc1c(O)n(Cc2ccccc2)c2ccccc12,0.17
7,Cc1cc(N=Cc2cc(Br)ccc2O)no1,-1.2
8,Cc1ccc(S(=O)(=O)N2CCOCC2)cc1C(=O)OCC(=O)Nc1ccc2c(c1)OCO2,-0.412
9,CCn1c(-c2csc(-c3ccc(Cl)cc3)n2)n[nH]c1=S,1.31
10,Cc1cccc(NC(=S)NNC(=O)Cc2ccccc2)c1,0.0541
11,CN(C)CCCN1C(=O)c2oc3ccccc3c(=O)c2C1c1cccs1 (centres undefined),2.78
12,C=CCc1c(C)nc(C)nc1N/N=C/c1ccccc1O,2.25
13,CC(=O)c1ccc(NC2OC(C)C(O)C(O)C2O)cc1 (centres undefined),0.292
14,CC(C)(C)C(=O)Nc1ccccc1C(=O)OCC(=O)c1ccc2c(c1)OCCO2,-0.731
15,COc1ccc(-n2c(=S)[nH]c3ccccc32)cc1,1.9
16,Cc1c([N+](=O)[O-])c([N+](=O)[O-])nn1CC(=O)N1CCCCC1,-0.199
17,CN(C)c1ccc(CN(C(=O)COc2ccccc2)C2CCS(=O)(=O)C2)cc1 (centres undefined),-0.709
18,S=C(NCc1ccccc1)NCc1ccc2c(c1)OCO2,1.86
19,OCCN1CCN(Cc2cc(Cl)c3cccnc3c2O)CC1,0.225
20,COc1ccc(C2c3c(oc4ccccc4c3=O)C(=O)N2c2ccccn2)cc1 (centres undefined),-0.221
21,CCOC(=O)C1CCCN(Cc2cccs2)C1 (centres undefined),-0.137
22,Cc1cc(C)n2nc(C(=O)NCc3ccccc3)cc2n1,0.128
